Targets with a hit are over-represented here; the source holds about 8,800 in all. About 0.5% of all pairs of compound and target were hits.
Tests used:
Test in all cases: log2 fold change, soluble protein after heating vs DMSO (PISA); higher = thermal stabilisation; K562 lysate, 10 uM; active = over 0.2 and 3.5 SD of the protein, either way, in both replicates (recomputed)
lapatinib = compound: CS(=O)(=O)CCNCc1ccc(-c2ccc3ncnc(Nc4ccc(OCc5cccc(F)c5)c(Cl)c4)c3c2)o1 [lapatinib]
Outline: (§1)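 To prepare the extract, K562 pellets were dounce-homogenised in PBS pH 7.4 with 1 mM MgCl2, giving crude material at 1 mg/mL protein. This was treated with 10 μM compound for 30 min, then heated in aliquots for 3 min over 48°C-58°C before pooling and addition of NP-40 to 0.5% at 4°C. Centrifugation at 21,000xg for 90 min left soluble protein in the supernatant, which TMTpro 16plex LC-MS/MS quantified with equalised channel sums. Results are log-two fold changes in thermal stability compared with solvent controls, from duplicates.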

pictilisib = compound: CS(=O)(=O)N1CCN(Cc2cc3nc(-c4cccc5[nH]ncc45)nc(N4CCOCC4)c3s2)CC1 [pictilisib]
Outline: as §1

crizotinib = compound: C[C@@H](Oc1cc(-c2cnn(C3CCNCC3)c2)cnc1N)c1c(Cl)ccc(F)c1Cl [crizotinib]
Outline: as §1

[1] = compound: C[C@H](C1=CC=C(C=C1)C(=O)NC2=C3C=CNC3=NC=C2)N
Outline: as §1

duvelisib = compound: C[C@H](Nc1ncnc2nc[nH]c12)c1cc2cccc(Cl)c2c(=O)n1-c1ccccc1 [duvelisib]
Outline: as §1

gandotinib = compound: Cc1cc(Nc2cc(CN3CCOCC3)c3nc(C)c(Cc4ccc(Cl)cc4F)n3n2)n[nH]1 [gandotinib]
Outline: as §1

tozasertib = compound: Cc1cc(Nc2cc(N3CCN(C)CC3)nc(Sc3ccc(NC(=O)C4CC4)cc3)n2)n[nH]1 [tozasertib]
Outline: as §1

doramapimod = compound: Cc1ccc(-n2nc(C(C)(C)C)cc2NC(=O)Nc2ccc(OCCN3CCOCC3)c3ccccc23)cc1 [doramapimod]
Outline: as §1

bafetinib = compound: Cc1ccc(NC(=O)c2ccc(CN3CC[C@H](N(C)C)C3)c(C(F)(F)F)c2)cc1Nc1nccc(-c2cncnc2)n1 [bafetinib]
Outline: as §1

[2] = compound: Cc1cccc(CC(=O)N2CCc3c2ccc(-c2cn(C)c4ncnc(N)c24)c3F)n1
Outline: as §1

Measured: log2 fold change

NUDT4 (UniProt Q9NZJ9)
inactive: lapatinib -0.01 | pictilisib -0.055 | crizotinib 0.032 | [1] 0.166 | duvelisib -0.039 | gandotinib -0.188 | tozasertib -0.022 | doramapimod -0.076 | bafetinib 0.117
active: [2] -0.304

NSUN2 (UniProt Q08J23)
inactive: lapatinib -0.009 | pictilisib -0.006 | crizotinib -0.024 | [1] 0.072 | duvelisib -0.005 | gandotinib -0.05 | tozasertib -0.011 | doramapimod -0.009 | bafetinib -0.038 | [2] -0.007

NFATC4 isoform 2 (UniProt Q14934)
Sequence of UniProt Q14934 (Q14934 whole entry, looked up): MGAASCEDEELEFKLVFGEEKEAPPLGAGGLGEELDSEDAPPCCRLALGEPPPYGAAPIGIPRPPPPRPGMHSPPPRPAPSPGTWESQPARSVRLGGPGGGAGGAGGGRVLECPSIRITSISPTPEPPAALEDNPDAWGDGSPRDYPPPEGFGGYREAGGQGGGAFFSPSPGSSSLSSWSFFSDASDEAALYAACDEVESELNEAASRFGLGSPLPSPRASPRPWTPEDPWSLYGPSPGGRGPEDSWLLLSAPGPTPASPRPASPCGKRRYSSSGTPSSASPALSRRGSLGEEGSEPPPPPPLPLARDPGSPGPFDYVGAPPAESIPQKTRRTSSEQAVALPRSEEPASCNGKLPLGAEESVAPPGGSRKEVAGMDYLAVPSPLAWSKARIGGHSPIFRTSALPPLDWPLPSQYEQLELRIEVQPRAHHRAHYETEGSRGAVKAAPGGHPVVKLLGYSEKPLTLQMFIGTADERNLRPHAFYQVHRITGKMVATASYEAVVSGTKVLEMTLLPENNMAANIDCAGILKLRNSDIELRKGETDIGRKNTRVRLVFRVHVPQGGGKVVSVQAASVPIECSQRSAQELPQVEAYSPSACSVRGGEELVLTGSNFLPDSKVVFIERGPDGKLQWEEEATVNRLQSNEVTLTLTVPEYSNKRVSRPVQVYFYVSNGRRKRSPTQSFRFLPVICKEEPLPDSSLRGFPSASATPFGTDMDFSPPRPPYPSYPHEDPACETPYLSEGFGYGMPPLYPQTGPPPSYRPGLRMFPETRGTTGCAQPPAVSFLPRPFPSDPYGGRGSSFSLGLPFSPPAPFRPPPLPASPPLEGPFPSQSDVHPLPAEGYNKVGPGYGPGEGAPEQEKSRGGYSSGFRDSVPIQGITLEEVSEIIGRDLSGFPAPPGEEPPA
inactive: lapatinib 0.039 | pictilisib 0.003 | crizotinib -0.132 | [1] -0.187 | duvelisib -0.006 | gandotinib 0.04 | tozasertib 0.084 | doramapimod 0.026 | bafetinib -0.305 | [2] 0.192

NOSIP (UniProt Q9Y314)
inactive: lapatinib -0.03 | pictilisib -0.042 | crizotinib -0.026 | [1] 0.02 | duvelisib -0.004 | gandotinib 0.017 | tozasertib -0.053 | doramapimod 0.013 | bafetinib -0.003 | [2] 0.038

OPA1 isoform 2 (UniProt O60313)
active: gandotinib -0.248
inactive: lapatinib -0.017 | pictilisib 0.002 | crizotinib -0.096 | [1] -0.013 | duvelisib -0.002 | tozasertib 0.03 | doramapimod 0.023 | bafetinib -0.073 | [2] 0.048

ORC5 (UniProt O43913)
inactive: lapatinib -0.014 | pictilisib -0.049 | crizotinib -0.137 | [1] -0.009 | duvelisib -0.016 | gandotinib -0.113 | tozasertib -0.023 | doramapimod 0.027 | bafetinib -0.069 | [2] 0.045

NUDT4 isoform 2 (UniProt Q9NZJ9)
inactive: lapatinib -0.002 | pictilisib 0.006 | crizotinib -0.018 | [1] -0.055 | duvelisib -0.013 | gandotinib 0.061 | tozasertib 0.065 | doramapimod -0.009 | bafetinib -0.006 | [2] 0.011

OSGEP (UniProt Q9NPF4)
inactive: lapatinib -0.011 | pictilisib -0.025 | crizotinib -0.006 | [1] -0.07 | duvelisib -0.037 | gandotinib -0.024 | tozasertib 0.043 | doramapimod -0.035 | bafetinib -0.008 | [2] 0.033

PAK1 (UniProt Q13153)
inactive: lapatinib -0.037 | pictilisib -0.034 | crizotinib 0.019 | [1] -0.117 | duvelisib 0.044 | gandotinib -0.011 | tozasertib -0.02 | doramapimod -0.035 | bafetinib 0.002 | [2] -0.005

NUP210 (UniProt Q8TEM1)
inactive: lapatinib -0.074 | pictilisib -0.076 | crizotinib -0.028 | [1] -0.034 | duvelisib 0.013 | gandotinib -0.08 | tozasertib -0.012 | doramapimod -0.017 | bafetinib -0.007 | [2] 0.044

NFIC (UniProt P08651)
inactive: lapatinib -0.004 | pictilisib 0.109 | crizotinib 0.007 | [1] -0.361 | duvelisib -0.002 | gandotinib 0.237 | tozasertib 0.035 | doramapimod 0.139 | bafetinib -0.038 | [2] 0.003

MRPS18A isoform 2 (UniProt Q9NVS2)
inactive: lapatinib 0.005 | pictilisib -0.046 | crizotinib -0.02 | [1] 0.262 | duvelisib -0.133 | gandotinib -0.164 | tozasertib 0.043 | doramapimod -0.005 | bafetinib 0 | [2] -0.226

MTMR6 (UniProt Q9Y217)
Sequence of UniProt Q9Y217 (Q9Y217 whole entry, looked up): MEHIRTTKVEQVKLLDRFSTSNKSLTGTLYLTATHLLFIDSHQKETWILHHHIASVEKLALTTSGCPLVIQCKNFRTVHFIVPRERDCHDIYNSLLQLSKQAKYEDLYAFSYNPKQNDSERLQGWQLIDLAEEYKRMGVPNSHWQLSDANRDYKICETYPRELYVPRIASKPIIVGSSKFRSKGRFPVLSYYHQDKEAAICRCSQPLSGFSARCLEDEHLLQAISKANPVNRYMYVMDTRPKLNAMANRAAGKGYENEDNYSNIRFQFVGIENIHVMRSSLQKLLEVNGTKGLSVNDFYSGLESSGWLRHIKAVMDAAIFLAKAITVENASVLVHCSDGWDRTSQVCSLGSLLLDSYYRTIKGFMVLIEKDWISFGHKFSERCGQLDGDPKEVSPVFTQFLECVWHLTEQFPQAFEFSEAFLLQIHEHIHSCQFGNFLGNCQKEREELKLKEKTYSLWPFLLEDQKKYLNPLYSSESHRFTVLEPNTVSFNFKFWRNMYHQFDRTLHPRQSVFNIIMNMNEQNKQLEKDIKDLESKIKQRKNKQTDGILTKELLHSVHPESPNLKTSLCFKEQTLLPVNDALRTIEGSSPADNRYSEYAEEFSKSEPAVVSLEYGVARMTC
inactive: lapatinib 0.017 | pictilisib 0.025 | crizotinib -0.037 | [1] 0.071 | duvelisib 0.02 | gandotinib -0.024 | tozasertib 0.014 | doramapimod 0.056 | bafetinib 0.001 | [2] -0.113

NUF2 (UniProt Q9BZD4)
Sequence of UniProt Q9BZD4 (Q9BZD4 whole entry, looked up): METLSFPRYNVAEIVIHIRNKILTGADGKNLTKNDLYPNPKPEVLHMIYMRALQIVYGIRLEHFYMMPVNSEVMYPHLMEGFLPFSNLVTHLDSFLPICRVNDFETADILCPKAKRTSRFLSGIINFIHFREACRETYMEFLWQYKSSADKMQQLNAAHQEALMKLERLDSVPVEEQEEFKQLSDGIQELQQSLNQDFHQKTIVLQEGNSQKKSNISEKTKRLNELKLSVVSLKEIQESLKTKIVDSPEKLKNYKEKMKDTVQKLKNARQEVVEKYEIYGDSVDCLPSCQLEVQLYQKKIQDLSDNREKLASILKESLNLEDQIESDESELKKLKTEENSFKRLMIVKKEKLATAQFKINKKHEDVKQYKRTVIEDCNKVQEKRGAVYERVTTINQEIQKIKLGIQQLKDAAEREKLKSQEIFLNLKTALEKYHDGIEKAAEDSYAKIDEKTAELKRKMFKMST
inactive: lapatinib -0.002 | pictilisib -0.028 | crizotinib -0.024 | [1] -0.023 | duvelisib -0.019 | gandotinib -0.103 | tozasertib 0.023 | doramapimod 0.008 | bafetinib -0.087 | [2] 0.053

ORC3 isoform 2 (UniProt Q9UBD5)
inactive: lapatinib -0.014 | pictilisib -0.011 | crizotinib -0.119 | [1] -0.008 | duvelisib -0.025 | gandotinib -0.097 | tozasertib -0.024 | doramapimod -0.009 | bafetinib -0.046 | [2] 0.001

NONO (UniProt Q15233)
inactive: lapatinib -0.004 | pictilisib 0.001 | crizotinib 0.011 | [1] 0.071 | duvelisib -0.01 | gandotinib -0.06 | tozasertib 0.028 | doramapimod -0.014 | bafetinib -0.033 | [2] -0.04

NF1 (UniProt P21359)
inactive: lapatinib -0.034 | pictilisib -0.022 | crizotinib -0.075 | [1] -0.031 | duvelisib -0.001 | gandotinib -0.108 | tozasertib -0.014 | doramapimod -0.009 | bafetinib -0.041 | [2] 0.049

N4BP2 (UniProt Q86UW6)
active: [1] -0.236
inactive: lapatinib 0.003 | pictilisib 0.054 | crizotinib 0.002 | duvelisib 0.028 | gandotinib 0.014 | tozasertib -0.032 | doramapimod -0.015 | bafetinib -0.038 | [2] 0.149

NOB1 (UniProt Q9ULX3)
inactive: lapatinib 0.027 | pictilisib 0.01 | crizotinib -0.019 | duvelisib -0.033 | gandotinib -0.084 | tozasertib 0.011 | doramapimod -0.023 | bafetinib -0.041 | [2] -0.048
active: [1] 0.283

PANK1 (UniProt Q8TE04)
inactive: lapatinib -0.008 | pictilisib 0.151 | crizotinib -0.018 | [1] 0.106 | duvelisib 0.099 | tozasertib 0.069 | doramapimod 0.041 | bafetinib -0.062 | [2] -0.253
active: gandotinib -0.31

NUCB2 (UniProt P80303)
inactive: lapatinib -0.006 | pictilisib -0.006 | crizotinib 0.041 | duvelisib 0.008 | gandotinib -0.044 | tozasertib 0.003 | doramapimod -0.024 | bafetinib -0.022 | [2] -0.126
active: [1] 0.253

NNT (UniProt Q13423)
Sequence of UniProt Q13423 (Q13423 whole entry, looked up): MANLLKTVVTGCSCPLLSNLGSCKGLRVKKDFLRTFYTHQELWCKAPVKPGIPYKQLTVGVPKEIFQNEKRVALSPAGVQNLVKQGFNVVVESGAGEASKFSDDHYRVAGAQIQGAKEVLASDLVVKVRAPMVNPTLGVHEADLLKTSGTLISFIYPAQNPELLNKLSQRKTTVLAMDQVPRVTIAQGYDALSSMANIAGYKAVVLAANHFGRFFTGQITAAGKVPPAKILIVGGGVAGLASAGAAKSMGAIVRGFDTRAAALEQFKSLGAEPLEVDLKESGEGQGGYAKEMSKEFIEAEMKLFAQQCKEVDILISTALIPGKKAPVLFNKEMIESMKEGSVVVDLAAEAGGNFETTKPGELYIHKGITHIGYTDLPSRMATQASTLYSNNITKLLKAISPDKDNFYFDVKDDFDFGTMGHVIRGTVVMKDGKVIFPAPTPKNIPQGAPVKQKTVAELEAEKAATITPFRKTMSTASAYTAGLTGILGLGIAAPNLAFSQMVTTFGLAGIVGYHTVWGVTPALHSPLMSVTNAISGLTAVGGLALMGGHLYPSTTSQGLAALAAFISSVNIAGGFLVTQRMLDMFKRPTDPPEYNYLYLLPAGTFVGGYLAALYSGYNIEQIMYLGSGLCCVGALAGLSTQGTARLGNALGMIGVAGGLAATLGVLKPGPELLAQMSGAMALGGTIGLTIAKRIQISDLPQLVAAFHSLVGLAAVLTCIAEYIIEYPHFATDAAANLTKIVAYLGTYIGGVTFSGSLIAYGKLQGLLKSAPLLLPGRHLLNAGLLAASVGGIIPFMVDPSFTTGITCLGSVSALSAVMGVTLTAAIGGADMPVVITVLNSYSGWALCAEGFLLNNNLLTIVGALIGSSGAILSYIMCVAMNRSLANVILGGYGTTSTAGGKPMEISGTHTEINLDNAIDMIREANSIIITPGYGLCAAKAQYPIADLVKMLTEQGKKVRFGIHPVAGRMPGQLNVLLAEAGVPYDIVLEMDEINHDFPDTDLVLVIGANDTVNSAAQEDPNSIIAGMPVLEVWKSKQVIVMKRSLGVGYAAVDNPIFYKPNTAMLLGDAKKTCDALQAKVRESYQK
active: gandotinib -0.445
inactive: lapatinib -0.047 | pictilisib -0.046 | crizotinib 0.03 | [1] 0.013 | duvelisib 0.039 | tozasertib -0.014 | doramapimod 0.011 | bafetinib -0.006 | [2] 0.003

NCOR1 (UniProt O75376)
inactive: lapatinib 0.046 | pictilisib -0.028 | crizotinib 0.018 | [1] 0.031 | duvelisib -0.022 | gandotinib -0.03 | tozasertib -0.009 | doramapimod -0.034 | bafetinib -0.028 | [2] 0.006

MTFP1 (UniProt Q9UDX5)
Sequence of UniProt Q9UDX5 (Q9UDX5 whole entry, looked up): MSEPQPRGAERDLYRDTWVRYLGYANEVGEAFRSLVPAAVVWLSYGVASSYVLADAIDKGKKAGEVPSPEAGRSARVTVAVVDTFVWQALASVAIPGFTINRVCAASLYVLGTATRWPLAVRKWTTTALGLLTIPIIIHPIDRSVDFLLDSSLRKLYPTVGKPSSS
inactive: lapatinib 0.026 | pictilisib 0.017 | crizotinib 0.097 | duvelisib -0.01 | gandotinib 0.059 | tozasertib 0.006 | doramapimod -0.043 | bafetinib 0.01 | [2] 0.067
active: [1] -0.364

NUMBL (UniProt Q9Y6R0)
inactive: lapatinib 0.01 | pictilisib 0.111 | crizotinib 0.066 | [1] 0.018 | duvelisib 0.162 | gandotinib 0.176 | tozasertib 0.036 | doramapimod 0.247 | bafetinib 0.041 | [2] 0.036

OCRL (UniProt Q01968)
Sequence of UniProt Q01968 (Q01968 whole entry, looked up): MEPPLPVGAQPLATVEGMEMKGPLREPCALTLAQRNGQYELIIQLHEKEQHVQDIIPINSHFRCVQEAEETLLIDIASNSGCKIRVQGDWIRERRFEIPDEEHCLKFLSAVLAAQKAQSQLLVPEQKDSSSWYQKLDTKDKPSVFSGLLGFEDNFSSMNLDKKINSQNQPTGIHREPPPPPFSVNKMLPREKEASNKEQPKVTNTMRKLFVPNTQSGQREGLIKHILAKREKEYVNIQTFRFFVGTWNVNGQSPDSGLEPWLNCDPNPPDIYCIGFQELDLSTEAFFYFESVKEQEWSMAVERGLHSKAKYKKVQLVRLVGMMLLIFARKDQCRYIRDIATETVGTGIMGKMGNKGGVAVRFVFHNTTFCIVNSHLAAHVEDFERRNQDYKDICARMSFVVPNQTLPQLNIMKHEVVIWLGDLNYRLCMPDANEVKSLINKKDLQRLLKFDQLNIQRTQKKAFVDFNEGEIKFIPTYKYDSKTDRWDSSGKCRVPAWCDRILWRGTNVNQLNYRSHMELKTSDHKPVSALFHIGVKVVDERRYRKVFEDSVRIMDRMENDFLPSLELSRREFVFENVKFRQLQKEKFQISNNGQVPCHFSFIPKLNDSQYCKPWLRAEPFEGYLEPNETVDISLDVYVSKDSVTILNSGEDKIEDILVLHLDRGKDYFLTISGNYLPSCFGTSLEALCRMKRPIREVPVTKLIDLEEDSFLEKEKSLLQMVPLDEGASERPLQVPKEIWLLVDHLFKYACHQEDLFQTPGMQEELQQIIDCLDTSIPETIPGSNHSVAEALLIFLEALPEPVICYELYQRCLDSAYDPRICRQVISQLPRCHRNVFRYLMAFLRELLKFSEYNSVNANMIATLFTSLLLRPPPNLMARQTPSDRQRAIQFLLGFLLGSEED
inactive: lapatinib 0.008 | pictilisib -0.029 | crizotinib -0.047 | [1] -0.029 | duvelisib -0.013 | gandotinib -0.009 | tozasertib 0 | doramapimod 0.033 | bafetinib 0.001 | [2] 0.047

OSBPL6 isoform 5 (UniProt Q9BZF3)
Sequence of UniProt Q9BZF3 (Q9BZF3 whole entry, looked up): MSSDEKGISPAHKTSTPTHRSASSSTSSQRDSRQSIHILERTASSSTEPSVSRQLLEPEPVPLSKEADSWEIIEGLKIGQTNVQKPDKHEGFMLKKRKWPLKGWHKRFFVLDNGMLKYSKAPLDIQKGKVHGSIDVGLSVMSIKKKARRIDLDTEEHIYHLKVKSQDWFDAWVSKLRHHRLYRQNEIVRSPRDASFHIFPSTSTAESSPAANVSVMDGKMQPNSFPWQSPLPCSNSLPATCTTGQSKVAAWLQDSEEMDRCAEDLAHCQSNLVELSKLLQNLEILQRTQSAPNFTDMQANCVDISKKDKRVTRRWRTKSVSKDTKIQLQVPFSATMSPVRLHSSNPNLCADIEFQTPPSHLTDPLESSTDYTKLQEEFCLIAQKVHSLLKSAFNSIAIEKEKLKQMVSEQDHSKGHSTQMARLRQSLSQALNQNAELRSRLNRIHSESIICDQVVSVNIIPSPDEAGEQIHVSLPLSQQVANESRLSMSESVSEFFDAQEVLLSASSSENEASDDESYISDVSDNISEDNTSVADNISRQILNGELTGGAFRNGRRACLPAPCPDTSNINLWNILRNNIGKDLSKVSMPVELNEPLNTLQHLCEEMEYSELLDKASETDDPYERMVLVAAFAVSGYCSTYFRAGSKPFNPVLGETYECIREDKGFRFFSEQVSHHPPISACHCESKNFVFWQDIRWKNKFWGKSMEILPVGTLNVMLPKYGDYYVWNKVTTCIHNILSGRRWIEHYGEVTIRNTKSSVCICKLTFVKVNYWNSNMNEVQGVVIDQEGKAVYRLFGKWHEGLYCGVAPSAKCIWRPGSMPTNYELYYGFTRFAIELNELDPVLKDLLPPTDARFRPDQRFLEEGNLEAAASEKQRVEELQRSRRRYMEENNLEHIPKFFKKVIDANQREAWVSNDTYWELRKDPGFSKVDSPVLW
active: crizotinib 0.367
inactive: lapatinib 0.077 | pictilisib 0.008 | [1] -0.003 | duvelisib -0.003 | gandotinib 0.033 | tozasertib 0.036 | doramapimod 0.005 | bafetinib 0.32 | [2] 0.004

MTOR (UniProt P42345)
inactive: lapatinib -0.008 | pictilisib -0.016 | crizotinib -0.068 | [1] -0.042 | duvelisib 0.021 | gandotinib -0.079 | tozasertib 0.018 | doramapimod 0.055 | bafetinib -0.015 | [2] 0.053

NIT2 (UniProt Q9NQR4)
inactive: lapatinib 0.002 | pictilisib -0.048 | crizotinib -0.026 | [1] -0.008 | duvelisib 0.011 | gandotinib -0.01 | tozasertib 0.002 | doramapimod -0.023 | bafetinib 0.011 | [2] -0.06

MRPL51 (UniProt Q4U2R6)
inactive: lapatinib -0.051 | pictilisib -0.016 | crizotinib 0.056 | [1] -0.201 | duvelisib -0.004 | gandotinib 0.058 | tozasertib 0.083 | doramapimod -0.247 | bafetinib 0.02 | [2] 0.091

— the supplement of paper PMC10849652
